Data published in the supplement of paper PMC11417369.
Whole data set: some 25,000 sequences, median “ln(normalized median fluorescence intensity)” near 9.3, cut for the highest 2% near 10. Shown is part of a subset that was picked to be rich in the highest values.

system: PF3D7_0420300 AP2 domain 1 (GST-tagged); assay: gcPBM binding intensity (ln(normalized median fluorescence intensity)); higher = stronger DNA binding
In short: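 An Agilent 4 × 180k array carrying primer-extended double-stranded 36-bp intergenic genomic probes and negative controls received GST-tagged P. falciparum DNA-binding domains expressed in E. coli, about 25 μg on average, for 1 h. The binding buffer contained 1× PBS, 1% milk, 0.2 mg/ml BSA, 0.5% salmon testes DNA and 0.03% Triton X-100. Binding intensity is the top Masliner-normalised natural-log median intensity across replicate spots of either probe orientation, read after Alexa488 anti-GST antibody staining and a 488 nm scan.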

Sequence | gcPBM binding intensity (ln)
TTTTATATATATTATACACACAAGGAAAAAAAAAAA [CACACA_site3677] | 9.53
TACACCAAAAAAAAACGTACAAAATCCCACCCAGAC [XGTACX_site4622] | 10.6
ATATATATATATTACACACACACAAAAAAAATAAAG [CACACA_site118] | 10.4
AAAAAAAAAAAAAAATGTACATTATACACATTATAT [XGTACX_site6824] | 9.28
TTTTTATTTATTAATACACACACACCCACCCACAAA [CACACA_site7965] | 10.1
TATTTTAATGAAGCATTTAAGGGAAAAAAAAAAAAA [TGCATGCA_negctrl_site606] | 8.85
TATATATATAAACACACACACACACCCAAGCGTAGC [CACACA_site4210] | 10.1
AAAGAAAAAAAAAACACACACACACGCATTCAATAT [CACACA_site6169] | 10.1
ATAACAAAATAAAACACACACACAAATGTACAGATA [CACACA_site5358] | 10.3
AAATATAAATGGTAATACACATACACACACACATAC [XGTACX_negctrl_site459] | 10.2
ATAAATAAAGGACACACACACACACTAGAAAAAAAA [CACACA_site5450] | 10
AAATAATATAAATACACACACACATATATAAATACA [CACACA_site4465] | 10.2
AAGGATCACCCACAAACACACATATATATATATATA [CACACA_site559] | 9.76
ACACGCACATATATATAAATATATATATATATAAAT [CACACA_negctrl_site1781] | 9.21
ATATATATATATTATGTGCGCATATACCATTTTAAT [GTGCAC_site9575] | 9.32
ACAAATAAAAATATTACACACACTATTATATTGATA [CACACA_site1494] | 9.86

Sequence | gcPBM binding intensity (ln)
GGATATAACAAACACACACACACATATATATATATT [CACACA_site4141] | 10.2
ATATAACAGAAACACACACACATATATATATATTAT [CACACA_site4140] | 10.2
TATATATATATATATGCATGTACATATATTTGTTAT [TGCATGCA_site379] | 9.57
ATCTTATATTATCACACACACACGCACAAAACAGAA [CACACA_site1463] | 10.1
AATACAATTTATAACACACACACAATAATACATATA [CACACA_site1252] | 10.2
TTTGTGATATTATATTGTACCCTATATTTATTATAA [XGTACX_site4240] | 9.56
ATAATTAACAAATACACACACACACGCCCACAAAAA [CACACA_site6389] | 10.2
TATTTTCTCTTAAAAAGTACTCATATATACATTTAT [XGTACX_site7748] | 9.07
TATGTGCACCCATATACACACACAAATACAATGATA [CACACA_site8295] | 9.81
GAGATAAAATAAAACACACACATATATATATAGAAT [CACACA_site2197] | 10.1
AAAAAGGAGAAACACACACACACACCCATATATATA [CACACA_site905] | 10.2
TAATAAATAAATGACACACACACACCCAAAAAAAAA [CACACA_site2623] | 10.2
AATTAACCGTGACACACACACATATAAATATAAATA [CACACA_site7790] | 9.86
TGTGTAAGATCTTGGATGATGATAAGAATCTACTAG [CACACA_negctrl_site1167] | 9.11
AGCAAATACAAACACACACACACATATACATATATA [CACACA_site3497] | 10.2
